Assay results from PubChem BioAssay AID1035470 (Broad Institute, 2014).
Screen size: about 1,800 compounds; fewer than 10 were called active. About 16% were inconclusive and are not listed.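 How the source made its calls: active means compound lowering the normal-ribosome reporter at least twice as much as the humanized-ribosome reporter, growth loss under a set limit; inconclusive means no clear call, values can overlap the other calls; inactive means the rest.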 Not all results are given here. Measured potencies and affinities stand elsewhere.

assay: E. coli strain growth, wild-type against G2058 humanized RFP mutant – G2058 mutant RFP vs wild-type GFP, cherry-pick, two tests, dose response (AID 1035470); details: E. coli WT-GFP vs G2058-humanized RFP, fluorescence, 24 h; series mostly up to 50 µM; activity change, negative = inhibition: at the top concentration

Activity change, negative = inhibition, inactive:
CC1(C)CC(=O)c2cnc(N3CCc4ccccc43)nc2C1 6.66
S=c1nc(-c2cc(Cl)cc(Cl)c2)[nH][nH]1 -16.2
O=[N+]([O-])c1ccc(NCCNCCOc2nonc2-c2ccccc2)c([N+](=O)[O-])c1 -27.2
Cc1nn2c(NCc3ccccn3)cc(C(C)C)nc2c1-c1ccccc1 -11.1
O=S(=O)(NOCc1ccc(Cl)cc1)c1ccc(Cl)cc1 -15
O=C(Nc1ccc2c(c1)OCCO2)C1C(c2ccccc2)=Nc2ccccc2N1C(=O)c1cccnc1 (configuration not stated) 0.765
O=C(COc1ccccc1Cl)Nc1nc(-c2ccncc2)cs1 -15.4
CCOc1ccccc1N1CC(C(=O)Nc2cccc(S(=O)(=O)N3CCCCC3)c2)CC1=O (configuration not stated) -18
COc1ccc(-c2csc3ncn(-c4ccc(C)cc4)c(=O)c23)cc1OC -22.9
O=C(NCc1nnnn1-c1ccc(Cl)cc1)c1ccc([N+](=O)[O-])o1 -6.35
O=[N+]([O-])c1cccc(COc2ccc(CN3CCOCC3)cc2)c1 -1.83
C[C@@H]1CN([C@@H](C)CO)C(=O)c2cc(NC(=O)C3CC3)ccc2O[C@H]1CN(C)C(=O)Nc1ccc(C(F)(F)F)cc1 -10.7
CCN(CC(=O)Nc1cccc(S(=O)(=O)N2CCCC2)c1)CC(=O)Nc1ccccc1OC -14.9
COC(=O)c1ccc2nc(-c3ccco3)c(Cc3ccc(C)cc3)n2c1 -19.6
COc1ccc(CC(=O)Nc2cc(S(=O)(=O)Nc3ccc(OC)cc3)ccc2OC)cc1 -11.4
CC(C)CNc1nc(S(=O)(=O)c2ccccc2)c(Cl)s1 -11.6
O=C(CN1CCCCC1)n1c2ccccc2c2ccccc21 1.66
O=C1c2ccccc2C(c2nnnn2Cc2ccccc2)N1Cc1cccc(F)c1 (configuration not stated) -9.45
Cc1nn(CC(=O)c2ccc(Br)s2)c(C)c1[N+](=O)[O-] -2.97
Brc1ccc(-n2cnc(-c3ccccc3)c2)cc1 2.89
NC(=O)c1cccnc1Oc1ccc(Cl)cc1Cl -0.964
CCc1ccc(NC(=O)CCc2c(C)nn(-c3ccc(N4CCCCC4)nn3)c2C)cc1 -14.7
COc1ccc2c(c1)-c1nc(N)sc1CC2 -4.08
CC(C)(C)N(Cc1ccccc1)C(=O)COC(=O)Cn1cnc2ccccc2c1=O -17.1
COc1ccc(OC)c(NC(=O)CN(C)CC(=O)Nc2ccccc2Br)c1 -33
O=C(c1ccccc1)C1CN(Cc2ccccc2)CCC1(O)c1ccccc1 (configuration not stated) -2.03
CCC1(CC)NC(=O)N(CC(=O)N2N=C(c3ccc(Cl)cc3)CC2c2ccco2)C1=O (configuration not stated) -18.3
CCOc1ccccc1C(=O)NCC(=O)OCCOc1cccc(Cl)c1 -3.78
O=C(Nc1cc(F)ccc1F)N1CCCCN2[C@@H](CO)[C@H](c3ccc(-c4ccncc4)cc3)[C@@H]2C1 -2.55
O=S1(=O)N[C@H](Cc2ccccc2)COc2cc(N3CCSCC3)ccc21 -14
COc1cccc(NC(=O)c2ccc(NCCCN3CCC(C)CC3)c([N+](=O)[O-])c2)c1 -20
Cc1noc(C)c1S(=O)(=O)N(Cc1ccccc1)C(C)C -8.45
Cc1ccc(-c2c(=O)n(O)c3ccccc3[n+]2[O-])cc1 -1.24
Cc1nn2c(C)c(C(=O)Nc3ccccc3)cnc2c1-c1ccccc1 -2.61
CC(C)(C)S(=O)(=O)Cc1nc(-c2ccc(Cl)c(Cl)c2)cs1 -9.21
CCCCc1cc2c(cc1NC(=O)CN1CCCCC1)OCCO2 2.37
COC(=O)c1ccsc1NC(=O)c1cccc(OC)c1 -15.2
O=[N+]([O-])c1ccc(O)c(CSc2nnnn2-c2ccccc2)c1 1.54
COCC(C)NC(=O)c1nn(Cc2ccccc2)c(=O)c2ccccc12 (configuration not stated) -8.39
Cc1ccc(NC(=O)C[n+]2cc(-c3ccccc3)n3c2CCC3)c(C)c1 -8.76
COc1cc(OC)c(NS(=O)(=O)c2cccc(C(=O)OCC(=O)NCC3CCCO3)c2)cc1Cl (configuration not stated) -3.42
Cc1ccc(Nc2nc(C(=O)NCC3CCCO3)cs2)cc1 (configuration not stated) 0.237
CCOC(=O)c1cccc(OS(=O)(=O)Cc2ccccc2)c1 -24.3
Cc1ccc(S(=O)(=O)NCc2c(-c3ccccc3)noc2C)cc1 -15.8
Cc1ccc(NC(=O)COC(=O)CCNS(=O)(=O)c2c(Cl)cccc2Cl)cc1 1.97
CC1CCN(C(=O)COC(=O)c2ccccc2NC(=O)c2ccco2)CC1 -7.91
CCc1cccc(NC(=O)c2ccc3c(=O)n4c(nc3c2)CCCCC4)c1 -6.15
Cc1cc(C)cc(NC(=O)COC(=O)CC2CCCC2)c1 4.58
CCn1c(COc2cccc(OC)c2)nnc1SCC(=O)Nc1cc(OC)ccc1OC -12
COc1ccc(S(=O)(=O)N2CCOc3ccccc32)cc1 -15.4
COc1ccc(-n2nc3cc(N)c(Br)cc3n2)cc1 -9.4
COC(=O)[C@]1(Sc2ccc(C)cc2)CC(=O)N[C@@H]1c1ccccc1 -6.4
O=C(CSc1nc2ccccc2n1S(=O)(=O)c1cccc([N+](=O)[O-])c1)NCCc1ccccc1 -5.02
S=c1[nH]nc(-c2ccc3ccccc3n2)n1-c1ccc2c(c1)OCCO2 -7.71
Cc1ccnc(NS(=O)(=O)c2ccc(NC(=O)c3ccc4c(c3)OCCO4)cc2)n1 -9.76
COc1ccc(OC)c(-c2nn(-c3ccccc3)cc2C(=O)N2CCc3ccccc3C2)c1 -18.4
Cc1c(Cc2ccccc2)sc(NC(=O)Cc2ccccc2)c1C(N)=O -0.013
COC(=O)c1sccc1NC(=O)CNC(=O)c1ccccc1 -7.99
O=C(Cc1c(F)cccc1Cl)N(Cc1ccccc1)c1ccccn1 -16.8
Cc1ccoc1C(=O)Nc1ccc2ccccc2c1 -10.1
Cc1cc(CNC(=O)c2cc(-c3ccccc3)nc3ccccc23)nn1C -1.97
Cc1cccc(-c2nsc(SCC(=O)NCC3CCCO3)n2)c1 (configuration not stated) -11.8
Cc1ccc2nc(N(CCN(C)C)C(=O)C3CCN(S(=O)(=O)c4cccs4)CC3)sc2c1 4.53
COc1ccc(-c2csc(NC(=O)c3ccoc3C)n2)cc1 -22.7
CCC1CCCCN1C(=O)CSc1nnc(-c2cccc(Cl)c2)o1 (configuration not stated) -21.8
CCc1nc2ccccc2c(C(=O)OCC(=O)NC(=O)c2cccn2C)c1C -6.91
Cc1ccc(Cc2c(-c3ccc(C#N)cc3)nc3ccc(Br)cn23)cc1 -5.11
CCOC(=O)c1cnc2ccc(OCC)cc2c1NCCCN1CCOCC1 -9.57
CCOC(=O)C(CC)Sc1cc(C)nc2ccc(OC)cc12 (configuration not stated) -16.2
COc1ccc(C(=O)COc2ccc(F)cc2)c(O)c1 -7.68
Cc1cccc(-c2cc3nc4c(c(N5CCOCC5)n3n2)CCCC4)c1 -4.46
Cc1cccc(NS(=O)(=O)c2cc3c(cc2C)NC(=O)CO3)c1 -4.25
Cc1cccc(OCCn2c(=O)oc3ccc(C)cc32)c1 -7.06
CC(=O)Nc1cccc(NC(=O)CCN2C(=O)c3ccccc3S2(=O)=O)c1 -6.12
c1cncc(-c2nc3cc4ccccc4cc3[nH]2)c1 -15.5
Cc1ccccc1S(=O)(=O)c1cc2ccccc2nc1N -9.42
COc1ccccc1-c1noc2ncnc(Nc3ccccc3C)c12 -8.79
COc1ccccc1Cc1c(-c2ccc(F)cc2)nc2ccc(Br)cn12 -0.955
COc1ccc(-c2nc(C3CCCCC3)no2)cc1OC -15.4
c1ccc(Sc2ncnc3ccccc23)cc1 -5.5
COc1cccc(NC(=O)C(C)SCc2ccccc2)c1 (configuration not stated) -14.7
Cc1cc(Br)ccc1NC(=O)c1ccco1 0.378
O=C(CSCc1cnn(-c2ccccc2)c1-n1cccc1)NCc1cccnc1 -6.66
O=C(Nc1ccc(Cl)c(Cl)c1)c1ccc(Cl)c(Cl)c1 -12.7
O=[N+]([O-])c1ccc2nc(-c3ccccc3[N+](=O)[O-])[nH]c2c1 -1.6
O=c1c2ccccc2nc(SCc2ccccc2)n1CC1CCCO1 (configuration not stated) -15.1
CCOCCCNC(=O)C(NC(=O)c1ccccc1O)c1ccc(C)cc1 (configuration not stated) -14.3
COc1ccc(Nc2nc(N)c([N+](=O)[O-])c(N3CCCC3)n2)cc1 2.69
CS(=O)(=O)c1ccc(Cl)c(NC(=O)CSc2nncn2-c2ccccc2)c1 -10.3
c1ccc(CSCc2ccccc2)cc1 -7.54
O=C(Nc1ccc(Cl)c(Cl)c1)N[C@@H]1CC[C@@H](CCn2cc(C3CCCCC3)nn2)O[C@H]1CO -14.9
CCOc1ccc(NC(=O)CCc2nnc3ccc(N4CCC(C)CC4)nn23)cc1 -4.54
Cc1csc(SCc2nc3scc(-c4ccccc4)c3c(=O)[nH]2)n1 -4.09
CC(C)(C)c1ccc2c(c1)C(c1ccc3c(c1)OCO3)CC(=O)O2 (configuration not stated) -8.87
Cc1ccccc1Nc1c(-c2cccnc2)nc2ccc(Br)cn12 6.1
CC1(CCC(=O)N2CCCC(N3CCN(c4ccc(F)cc4)CC3)C2)CC1 (configuration not stated) -9.89
C=CCn1c(C)cc(C(=O)CSc2nnc(C3CC3)n2C2CC2)c1C -7.34
c1ccc(-c2sc3ccccc3c2-c2ccc(OCCN3CCCCC3)cc2)cc1 -14.3
CN(C(=O)COC(=O)CSc1ccc(C(N)=O)cc1[N+](=O)[O-])C1CCCCC1 4.54
CC(C)OCCCNC(=O)c1ccc(CS(=O)(=O)c2cccc(C(F)(F)F)c2)o1 -6.78
COc1ccc(C(=O)Nc2cccc3ccccc23)cc1 -12.3
CCS(=O)(=O)N1CCN(c2ccc([N+](=O)[O-])c(NCC3CCCO3)c2)CC1 (configuration not stated) 2.49
Cc1nn(S(=O)(=O)c2ccc(Cl)cc2)c(C)c1Sc1ccc([N+](=O)[O-])cc1 2.39
C[C@@H]1CN([C@@H](C)CO)C(=O)c2cc(NC(=O)Nc3cccc4ccccc34)ccc2O[C@@H](C)CCCCO[C@@H]1CN(C)C(=O)CCCN(C)C -4.58
O=C(COC(=O)C1CC2C=CC1C2)NCCc1ccccc1 (configuration not stated) 12.8
O=C(CN1CCCCC1)Nc1ccccc1-c1ccccc1 -10.8
CN(Cc1ccc(Cl)s1)C(=O)CNC(=O)CNC(=O)c1ccc(Cl)cc1Cl 3.86
